Records with an inconclusive call do not appear. The source made the active and inactive calls. Unless noted, the call rests on the fitted dose curve; in most records, active means well fitted curve in the direction sought with a large enough effect in the repeat runs; inconclusive means weak or mixed curves; inactive means no such curve, though single readings can be large; an effect the other way counts as inactive or inconclusive.
Tests used:
[1] = qHTS RealTime-Glo MT Cell Viability Assay in HEK293 cells - 24 hour (AID 1224886); further: top concentration of the series differs between compounds; nearly all actives have a fitted effect of over 50% in size
How it was run: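 HEK293 cells were seeded at 600 cells/well together with NanoLuc luciferase and cell-permeant prosubstrate, preincubated 5 h at 37 C/5% CO2, then given compound in DMSO by pintool. Luminescence from viable-cell prosubstrate reduction was read repeatedly over 40 h.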

[2] = qHTS RealTime-Glo MT Cell Viability Assay in HEK293 cells - 8 hour (AID 1224887); further: top concentration of the series differs between compounds; nearly all actives have a fitted effect of over 50% in size
How it was run: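 Real-time viability in HEK293: signal arises when living cells convert a prosubstrate for NanoLuc in the medium, so luminescence tracks viable cell number. Compound (23 nL, DMSO) added 5 h post-seeding; kinetic reads at 0–40 h, 37 C.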

[3] = A CellTox Green Cytotoxicity Assay to monitor cytotoxicity in HEK293 cells - 16 hour (AID 1224888); further: nearly all actives have a fitted effect of over 35% in size
How it was run: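 Cells (HEK293, 600/well) and dye reagent are dispensed together. After 5 h at 37 C, 23 nL compound is pinned in. Plates stay at 37 C for 40 h with fluorescence read at 0h, 8h, 16h, 24h, 32h and 40h.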

[4] = qHTS RealTime-Glo MT Cell Viability Assay in HepG2 cells - 0 hour (AID 1224889); further: nearly all actives have a fitted effect of over 50% in size
How it was run: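 HepG2 cells were seeded at 600 cells/well together with NanoLuc luciferase and a cell-permeant prosubstrate, preincubated 5 h at 37 C/5% CO2, then pin-dosed with compounds in DMSO. Nonlytic luminescence from viable cells was read at each time point.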

[5] = A CellTox Green Cytotoxicity Assay to monitor cytotoxicity in HepG2 cells - 8 hour (AID 1224890); further: nearly all actives have a fitted effect of over 45% in size
How it was run: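 Cells and non-lytic dye reagent are dispensed together (600 HepG2 cells/well) and incubated 5 h before DMSO compound transfer. Kinetic fluorescence is then recorded in the same wells during 40 h at 37 C.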

[6] = qHTS assay to identify small molecule antagonists of the androgen receptor (AR) signaling pathway using the MDA cell line in the presence of 0.5 nM R1881 - cell viability counter screen (AID 1259242); further: nearly all actives have a fitted effect of over 45% in size
How it was run: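 Steps: plate MDA-kb2 cells, rest 5 hr at 37C without CO2; pin in compounds in DMSO; add R1881 to 0.5 nM final; incubate 16 hr; add CellTiter-Fluor, 30 min; read fluorescence.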

[7] = target: Estrogen receptor (Homo sapiens) (UniProt P03372); assay: qHTS assay to identify small molecule antagonists of the estrogen receptor alpha (ER-alpha) signaling pathway using the BG1 cell line in the presence of 0.1 nM 17-beta-estradiol (AID 1259244); further: nearly all actives have a fitted effect of over 50% in size
Estrogen receptor (Homo sapiens), sequence (P03372 whole entry, looked up): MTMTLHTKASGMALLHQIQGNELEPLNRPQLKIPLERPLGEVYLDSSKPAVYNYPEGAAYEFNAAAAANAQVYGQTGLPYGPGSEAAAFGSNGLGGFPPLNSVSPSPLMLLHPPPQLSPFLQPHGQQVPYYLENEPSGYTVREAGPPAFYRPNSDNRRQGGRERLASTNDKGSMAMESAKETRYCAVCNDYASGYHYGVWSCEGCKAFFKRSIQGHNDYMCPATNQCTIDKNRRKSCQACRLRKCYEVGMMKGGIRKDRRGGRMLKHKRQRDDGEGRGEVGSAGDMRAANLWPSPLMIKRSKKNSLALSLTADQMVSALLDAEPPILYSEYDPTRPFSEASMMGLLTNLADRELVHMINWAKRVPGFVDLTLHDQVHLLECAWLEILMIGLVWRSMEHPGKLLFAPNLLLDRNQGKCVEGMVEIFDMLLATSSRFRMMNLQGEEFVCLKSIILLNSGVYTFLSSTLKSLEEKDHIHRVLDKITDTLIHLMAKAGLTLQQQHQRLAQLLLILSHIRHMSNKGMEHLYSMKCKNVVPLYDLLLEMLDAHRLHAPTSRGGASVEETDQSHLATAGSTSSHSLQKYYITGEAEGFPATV
How it was run: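 Antagonist mode: compounds in DMSO are pinned onto VM7Luc4E2 reporter cells, 0.1 nM final 17beta-estradiol is added, and after 22 h at 37C luciferase luminescence is measured with ONE-Glo.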

[8] = qHTS assay to identify small molecule phospholipidosis (PLD) inducers (AID 1259344; active means well fitted curve in the direction sought with a large enough effect; an effect the other way counts as inactive or inconclusive)
How it was run: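 Read-out is LipidTOX Red fluorescence (ex 595/em 615) imaged in HepG2 cells after 24 h compound exposure at 37 C, with Hoechst nuclear counterstain (ex 352/em 461) allowing per-cell normalisation.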

[9] = qHTS assay to identify small molecule HDAC inhibitors (AID 1259364);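 further: wild-type HCT-116 cells with endogenous class I/II HDAC activity; top concentration of the series differs between compounds; nearly all actives have a fitted effect of over 45% in size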
How it was run: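 Cells (HCT-116, wild type) are seeded at 1,500 per well, incubated overnight, treated with compound in DMSO for 2 hr, then developed with HDAC-Glo I/II reagent for 30 min at room temperature.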

[10] = qHTS assay to identify small molecule HDAC inhibitors - cell viability counter screen (AID 1259365)
How it was run: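 Following a 2hr exposure of overnight-plated wild-type HCT-116 cells to DMSO-delivered compounds, CellTiter-Glo was added and luminescence recorded after 30min at room temperature.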

[11] = qHTS assay to identify small molecule agonists of the sonic hedgehog signaling (Shh) pathway - cell viability counter screen (AID 1259366); further: nearly all actives have a fitted effect of over 50% in size
How it was run: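 After a 4hr attachment at 37C, NIH/3T3 cells bearing an integrated Gli1-driven luciferase reporter were dosed with compounds. Treatment lasted 24hr, with the final hour including CellTiter-Fluor for a fluorescence viability measurement.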

[12] = qHTS assay to identify small molecule antagonists of the sonic hedgehog signaling (Shh) pathway - cell viability counter screen (AID 1259367); further: nearly all actives have a fitted effect of over 55% in size
How it was run: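 Fluorescence read-out (CellTiter-Fluor, 1 hr at 37C) taken after 23 hr compound treatment of 3T3 Gli1-Luc cells stimulated with conditioned medium. Cells were seeded at 2,000 per well and pre-incubated 4 hr.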

[13] = qHTS assay to identify small molecule antagonists of the sonic hedgehog signaling (Shh) pathway (AID 1259369; calls by dose curve; further: nearly all actives have a fitted effect of over 45% in size)
How it was run: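 Cells are plated and held 4hr at 37 C, compounds (DMSO) are pinned in, conditioned medium is added to stimulate the pathway, and after 24hr luciferase reagent is added for 30min before luminescence is read.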

[14] = target: Estrogen receptor beta (Homo sapiens) (UniProt Q92731); assay: qHTS assay to identify small molecule agonists of the estrogen receptor beta (ER-beta) signaling pathway (AID 1259377; active means well fitted activation curve with a large enough effect in the signal ratio in the repeat runs, not every such curve was filed as active; the % refers to the signal ratio)
Estrogen receptor beta (Homo sapiens), sequence (Q92731 whole entry, looked up): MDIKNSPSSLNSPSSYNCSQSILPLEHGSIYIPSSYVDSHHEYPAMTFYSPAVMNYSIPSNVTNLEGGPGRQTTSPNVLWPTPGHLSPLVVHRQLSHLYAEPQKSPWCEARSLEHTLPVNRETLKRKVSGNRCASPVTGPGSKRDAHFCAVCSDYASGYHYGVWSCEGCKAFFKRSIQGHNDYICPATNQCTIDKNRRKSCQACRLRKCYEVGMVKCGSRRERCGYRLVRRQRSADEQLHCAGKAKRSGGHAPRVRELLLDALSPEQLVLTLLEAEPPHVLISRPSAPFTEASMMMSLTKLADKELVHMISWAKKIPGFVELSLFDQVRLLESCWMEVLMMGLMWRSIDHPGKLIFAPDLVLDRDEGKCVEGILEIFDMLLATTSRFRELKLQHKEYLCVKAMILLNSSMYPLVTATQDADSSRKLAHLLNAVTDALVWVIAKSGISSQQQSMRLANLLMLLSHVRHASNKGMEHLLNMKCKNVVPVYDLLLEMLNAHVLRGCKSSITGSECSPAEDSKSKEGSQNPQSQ
How it was run: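 In HEK293T cells bearing a UAS-beta-lactamase reporter under ER-beta control, DMSO-delivered compounds were incubated for 16 hr at 37C. Activity was detected as fluorescence 2 hours after LiveBLAzer B/G FRET substrate addition.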

[15] = target: Estrogen receptor beta (Homo sapiens) (UniProt Q92731); assay: qHTS assay to identify small molecule antagonists of the estrogen receptor beta (ER-beta) signaling pathway (AID 1259378; active means well fitted inhibition curve with a large enough effect in the signal ratio in the repeat runs, not every such curve was filed as active; the % refers to the signal ratio)
How it was run: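 ER-beta-UAS-bla HEK293T cells in 2% charcoal-stripped FBS medium treated with compound plus 1nM final 17-beta-estradiol for 16 hr at 37C. Beta-lactamase reporter read by FRET substrate fluorescence after 2 hours at room temperature.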

[16] = qHTS assay to identify small molecule agonists of the androgen receptor (AR) signaling pathway in the presence of an antagonist - cell viability counter screen (AID 1259379);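 further: MDA-kb2 human breast cancer cells carrying an MMTV luciferase reporter; series mostly up to about 92 µM; nearly all actives have a fitted effect of over 25% in size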
How it was run: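 Cytotoxicity is assessed by CellTiter-Fluor in MDA-kb2 cells carrying an MMTV-driven luciferase reporter. Cells receive 3.0uM nilutamide plus compounds at 15 concentrations and incubate 16 hr at 37C without CO2 before fluorescence reading.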

[17] = qHTS assay to identify small molecule antagonists of the estrogen receptor alpha (ER-alpha) signaling pathway using the BG1 cell line in the presence of 0.1 nM 17-beta-estradiol - cell viability counter screen (AID 1259241); further: nearly all actives have a fitted effect of over 40% in size
How it was run: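 Measures cytotoxicity alongside the ER-alpha antagonist readout: VM7Luc4E2 cells, charcoal-stripped serum, 0.1 nM 17beta-estradiol final, 22 hr compound incubation at 37C, CellTiter-Fluor fluorescence.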

[18] = qHTS assay to identify small molecule agonists of the sonic hedgehog signaling (Shh) pathway (AID 1259368; calls by dose curve;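 further: NIH/3T3-derived 3T3Gli1-Luc cells carrying a stable Gli1-driven firefly luciferase reporter; series mostly up to about 92 µM; nearly all actives have a fitted effect of over 15% in size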)
How it was run: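 Cells of a mouse NIH/3T3 clone stably expressing luciferase under the Gli1 transcriptional response element are exposed to test chemicals for 24 hr at 37 C. Pathway activation is detected as a rise in luminescence.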

[19] = qHTS assay to identify small molecule agonists of the estrogen receptor beta (ER-beta) signaling pathway - cell viability counter screen (AID 1259380); further: nearly all actives have a fitted effect of over 30% in size
How it was run: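 Cytotoxicity is measured in parallel with the reporter screen: after 16 hr compound exposure at 37C and a 2 hr LiveBLAzer step, CellTiter-Glo is added to the same ER-beta-UAS-bla HEK293T wells and luminescence read after 30 min.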

[20] = target: Androgen receptor (Homo sapiens) (UniProt P10275); assay: qHTS assay to identify small molecule antagonists of the androgen receptor (AR) signaling pathway using the MDA cell line in the presence of 0.5 nM R1881 (AID 1259243); further: nearly all actives have a fitted effect of over 50% in size
Androgen receptor (Homo sapiens), sequence (P10275 whole entry, looked up): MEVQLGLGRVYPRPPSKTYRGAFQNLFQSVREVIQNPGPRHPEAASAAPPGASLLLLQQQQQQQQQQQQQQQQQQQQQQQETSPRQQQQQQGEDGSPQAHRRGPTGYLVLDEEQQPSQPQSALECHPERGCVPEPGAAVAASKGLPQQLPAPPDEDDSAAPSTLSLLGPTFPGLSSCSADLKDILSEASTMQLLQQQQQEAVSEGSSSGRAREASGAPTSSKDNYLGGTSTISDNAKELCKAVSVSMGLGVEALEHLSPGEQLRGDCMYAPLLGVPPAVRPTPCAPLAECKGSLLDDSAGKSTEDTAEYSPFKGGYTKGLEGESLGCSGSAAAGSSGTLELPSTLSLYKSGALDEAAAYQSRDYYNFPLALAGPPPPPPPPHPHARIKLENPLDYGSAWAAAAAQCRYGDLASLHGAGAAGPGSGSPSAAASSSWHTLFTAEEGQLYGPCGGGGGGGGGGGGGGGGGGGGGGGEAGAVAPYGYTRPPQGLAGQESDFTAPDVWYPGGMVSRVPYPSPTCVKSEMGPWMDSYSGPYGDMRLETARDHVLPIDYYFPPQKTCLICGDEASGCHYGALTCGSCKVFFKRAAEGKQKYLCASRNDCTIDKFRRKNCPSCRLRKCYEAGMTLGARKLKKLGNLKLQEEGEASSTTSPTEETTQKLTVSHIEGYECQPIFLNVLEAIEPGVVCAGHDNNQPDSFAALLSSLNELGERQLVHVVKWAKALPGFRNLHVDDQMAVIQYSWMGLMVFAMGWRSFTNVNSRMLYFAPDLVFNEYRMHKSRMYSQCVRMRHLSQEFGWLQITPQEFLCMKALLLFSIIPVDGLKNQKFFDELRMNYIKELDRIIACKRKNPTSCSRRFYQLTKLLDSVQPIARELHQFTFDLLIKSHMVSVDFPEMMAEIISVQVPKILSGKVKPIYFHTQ
How it was run: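 Stably transfected MDA-kb2 cells express luciferase from an MMTV promoter bearing both AR and GR response elements. Compounds plus 0.5 nM R1881 (final) were incubated 16 hr at 37C without CO2, then luminescence measured.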

Measured: Potency

COc1cc2c(Nc3ccc(Br)cc3F)ncnc2cc1OCC1CCN(C)CC1
inactive: [1] | [2] | [3] | [4] | [5] | [6] | [7] | [8] | [9] | [10] | [11] | [12] | [13] | [14] | [15] | [16]

CC(C)SCc1ccco1
inactive: [1] | [2] | [3] | [4] | [5] | [17] | [6] | [9] | [10] | [12] | [18] | [13] | [14] | [16] | [19]

Cc1cccc(C(=O)O)c1[N+](=O)[O-]
inactive: [1] | [2] | [3] | [4] | [5] | [17] | [6] | [9] | [10] | [11] | [12] | [13] | [14] | [15] | [16] | [19]

CCCCCC1CCCC(=O)O1 (configuration not stated)
inactive: [1] | [2] | [3] | [4] | [5] | [17] | [6] | [9] | [10] | [11] | [12] | [13] | [14] | [16] | [19]

C=CCOCC(CO)(COCC=C)COCC=C
inactive: [1] | [2] | [3] | [4] | [5] | [6] | [7] | [9] | [10] | [11] | [12] | [18] | [13] | [14] | [16]

O=C(O)C(=O)Nc1cccc(-c2nn[nH]n2)c1
inactive: [1] | [2] | [3] | [4] | [5] | [6] | [8] | [9] | [10] | [11] | [12] | [18] | [13] | [16] | [19]

CC(C)c1ccccc1O
inactive: [1] | [2] | [3] | [4] | [5] | [6] | [9] | [10] | [11] | [12] | [18] | [13] | [14] | [15] | [16]

CC(=O)c1ccc2c(c1)CCCC2
inactive: [1] | [2] | [3] | [4] | [5] | [6] | [7] | [9] | [10] | [12] | [18] | [13] | [14] | [15] | [16] | [19]

OC[C@@H](O)[C@H](O)[C@@H](O)[C@@H](O)CO
inactive: [1] | [2] | [3] | [4] | [5] | [6] | [7] | [9] | [10] | [11] | [12] | [18] | [13] | [16] | [19]

Nc1ccnc(=O)[nH]1
inactive: [1] | [2] | [3] | [4] | [5] | [6] | [20] | [7] | [9] | [10] | [11] | [12] | [18] | [13] | [14] | [15] | [16]

CO[Si](CCCS)(OC)OC
inactive: [1] | [2] | [3] | [4] | [5] | [6] | [7] | [9] | [10] | [11] | [12] | [18] | [13] | [14] | [15] | [16] | [19]

NS(=O)(=O)c1ccccc1OC(F)(F)F
inactive: [1] | [2] | [3] | [4] | [5] | [6] | [9] | [10] | [11] | [12] | [18] | [13] | [14] | [15] | [16] | [19]

CC(=O)OC[C@H]1O[C@@H](OC(C)=O)[C@H](OC(C)=O)[C@@H]1OC(C)=O
inactive: [1] | [2] | [3] | [4] | [5] | [6] | [20] | [7] | [9] | [10] | [11] | [12] | [18] | [16] | [19]

c1ccc(CNc2ncnc3nc[nH]c23)cc1
inactive: [3] | [4] | [5] | [17] | [6] | [10] | [11] | [12] | [18] | [13] | [14] | [15] | [16] | [19]

C1=CCC(c2ccccc2)CC1 (configuration not stated)
inactive: [1] | [2] | [4] | [5] | [17] | [6] | [9] | [10] | [12] | [18] | [13] | [14] | [15] | [16] | [19]

CCC(=O)OCCC(C)CCC=C(C)C (configuration not stated)
inactive: [1] | [2] | [4] | [5] | [17] | [6] | [9] | [10] | [11] | [12] | [18] | [13] | [15] | [16] | [19]

— PubChem BioAssay (Tox21)
